In experiment [1] the target is human Peroxisome Proliferator-activated Receptor delta (PPARd), PPARD (gene 5467) (UniProt Q03181). Briefly: ATG_PPARd_TRANS: Attagene TRANS-FACTORIAL HepG2 Assay for human Peroxisome Proliferator-activated Receptor delta (PPARd) (AID 2283002). In short, it runs like this:
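Read-out: reporter mRNA induction, quantified by fluorescent RT-PCR products resolved by capillary electrophoresis. Human HepG2 liver cells carried transiently transfected Gal4-UAS reporter constructs with chimeric NR-Gal4 fusions. Cells were dosed for 24 h; DMSO served as baseline.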

In experiment [2] the target is Retinoic acid receptor alpha (Homo sapiens) (UniProt P10276). Briefly: ATG_RARa_TRANS: Attagene TRANS-FACTORIAL HepG2 Assay for human Retinoic Acid Receptor alpha (RARa) (AID 2283005). In short, it runs like this: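 HepG2 transiently transfected with multiplex GAL4-UAS reporter units including a human RARa–GAL4 chimera; 24 h compound exposure. Reporter mRNA quantified by RT-PCR, 6-FAM labeling and capillary electrophoresis; gain of signal versus DMSO.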

In experiment [3] the target is Peroxisome proliferator-activated receptor gamma (Homo sapiens) (UniProt P37231). Briefly: ATG_PPARg_TRANS: Attagene TRANS-FACTORIAL HepG2 Assay for human Peroxisome Proliferator-activated Receptor-gamma (PPARg) (AID 2283007). Put shortly:
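Twenty-four hours after chemical dosing of transiently transfected HepG2 cells, isolated RNA was converted to cDNA, reporter sequences amplified and 6-FAM-labelled, then HpaI-digested and analysed by capillary electrophoresis. Signal increase against DMSO was fitted.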

The target of experiment [4] is human Retinoic Acid Receptor beta (RARb), RARB (gene 5915) (UniProt P10826). Put plainly: ATG_RARb_TRANS: Attagene TRANS-FACTORIAL HepG2 Assay for human Retinoic Acid Receptor beta (AID 2283004). Put shortly: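 Transient transfection of HepG2 with multiple reporter units → chemical dosing, 24 h → total RNA isolation → RT with oligo(dT) → reporter-specific PCR, 6-FAM primer extension, HpaI digest → capillary electrophoresis. Positive direction vs DMSO control.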

Experiment [5] concerns the target Nuclear receptor subfamily 1 group I member 2 (Homo sapiens) (UniProt O75469). Put plainly: ATG_PXR_TRANS: Attagene TRANS-FACTORIAL HepG2 Assay for human Pregnane X Receptor (PXR) (AID 2283008). In short, it runs like this: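 Trans-factorial format: exogenous NR-Gal4 fusion activity, not endogenous factor, in transfected human HepG2 liver cells. After 24 h dosing, RNA isolated, reverse-transcribed, amplified and resolved by capillary electrophoresis; induction scored versus DMSO.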

Experiment [6] deals with human Retinoic Acid Receptor gamma (RARg), RARG (gene 5916) (UniProt P13631). Briefly: ATG_RARg_TRANS: Attagene TRANS-FACTORIAL HepG2 Assay for human Retinoic Acid Receptor gamma (RARg) (AID 2283009). In short, it runs like this: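 Readout: reporter transcript levels via RT-PCR, 6-FAM primer-extension labelling, HpaI digestion and capillary electrophoresis. Cells: HepG2 carrying transfected RARg-GAL4 chimera plus UAS reporter set. Dosing 24 h; DMSO negative control.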

Results filed as inconclusive are left out. Active and inactive are the calls of the source. The calls were made as follows: active = hit-call score of the fitted dose curve at least 0.9, where 1 is the maximum; inconclusive = response in the unintended direction; inactive = score below 0.9.

The values that follow come from PubChem BioAssay (EPA / NIEHS).

Usually AC50 stands for the concentration at which the activity in the assay is half-maximal.

Retinoic acid receptor alpha (Homo sapiens), sequence (P10276 whole entry, looked up, the tested form may be a part): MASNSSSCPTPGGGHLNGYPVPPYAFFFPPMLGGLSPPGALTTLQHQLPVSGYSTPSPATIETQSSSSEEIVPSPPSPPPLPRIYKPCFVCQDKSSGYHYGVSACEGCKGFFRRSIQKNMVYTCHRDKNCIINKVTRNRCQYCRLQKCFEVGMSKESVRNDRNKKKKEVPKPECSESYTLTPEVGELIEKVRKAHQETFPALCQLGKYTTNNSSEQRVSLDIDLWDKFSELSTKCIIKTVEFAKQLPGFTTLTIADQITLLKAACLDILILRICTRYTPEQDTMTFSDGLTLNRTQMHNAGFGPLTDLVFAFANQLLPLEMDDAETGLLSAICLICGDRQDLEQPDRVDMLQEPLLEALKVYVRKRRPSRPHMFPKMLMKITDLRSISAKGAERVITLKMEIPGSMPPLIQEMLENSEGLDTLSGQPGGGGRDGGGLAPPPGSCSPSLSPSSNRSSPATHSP
Nuclear receptor subfamily 1 group I member 2 (Homo sapiens), sequence (O75469 whole entry, looked up, the tested form may be a part): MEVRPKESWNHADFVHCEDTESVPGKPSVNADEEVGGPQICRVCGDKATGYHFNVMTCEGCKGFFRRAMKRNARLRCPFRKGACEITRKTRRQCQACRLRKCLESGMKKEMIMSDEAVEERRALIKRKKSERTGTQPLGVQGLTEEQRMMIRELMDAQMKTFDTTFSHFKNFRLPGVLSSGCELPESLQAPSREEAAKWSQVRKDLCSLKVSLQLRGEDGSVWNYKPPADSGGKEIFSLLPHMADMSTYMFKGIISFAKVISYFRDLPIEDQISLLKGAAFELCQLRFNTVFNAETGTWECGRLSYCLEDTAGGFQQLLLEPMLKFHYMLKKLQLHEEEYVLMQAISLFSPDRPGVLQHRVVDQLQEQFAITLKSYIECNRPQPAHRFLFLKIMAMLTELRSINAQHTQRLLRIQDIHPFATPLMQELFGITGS
Peroxisome proliferator-activated receptor gamma (Homo sapiens), sequence (P37231 whole entry, looked up): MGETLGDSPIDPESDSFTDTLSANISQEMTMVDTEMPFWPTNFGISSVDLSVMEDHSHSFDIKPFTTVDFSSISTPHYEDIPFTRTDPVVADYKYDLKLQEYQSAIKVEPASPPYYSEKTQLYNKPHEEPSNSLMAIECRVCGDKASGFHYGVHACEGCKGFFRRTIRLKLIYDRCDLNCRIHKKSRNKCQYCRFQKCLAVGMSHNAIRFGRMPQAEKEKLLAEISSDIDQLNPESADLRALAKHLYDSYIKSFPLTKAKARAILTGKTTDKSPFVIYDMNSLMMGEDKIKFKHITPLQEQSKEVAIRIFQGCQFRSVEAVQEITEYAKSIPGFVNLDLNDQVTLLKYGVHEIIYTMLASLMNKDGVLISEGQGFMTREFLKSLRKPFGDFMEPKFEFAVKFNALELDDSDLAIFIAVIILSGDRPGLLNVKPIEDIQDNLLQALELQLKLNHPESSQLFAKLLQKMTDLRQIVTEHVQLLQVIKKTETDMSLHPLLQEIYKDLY
human Peroxisome Proliferator-activated Receptor delta (PPARd), PPARD (gene 5467), sequence (Q03181 whole entry, looked up, the tested form may be a part): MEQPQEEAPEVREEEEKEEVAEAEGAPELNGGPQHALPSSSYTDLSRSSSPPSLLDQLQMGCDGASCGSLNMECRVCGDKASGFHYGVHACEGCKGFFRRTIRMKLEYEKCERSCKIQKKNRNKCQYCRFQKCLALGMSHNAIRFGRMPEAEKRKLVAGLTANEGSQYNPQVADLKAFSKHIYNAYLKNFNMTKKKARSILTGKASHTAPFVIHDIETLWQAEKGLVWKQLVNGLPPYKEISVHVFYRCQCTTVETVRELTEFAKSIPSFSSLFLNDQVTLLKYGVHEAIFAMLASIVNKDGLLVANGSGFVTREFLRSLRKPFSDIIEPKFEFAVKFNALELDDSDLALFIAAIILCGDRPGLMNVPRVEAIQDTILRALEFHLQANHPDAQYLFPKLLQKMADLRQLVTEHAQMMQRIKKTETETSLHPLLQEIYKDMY
human Retinoic Acid Receptor beta (RARb), RARB (gene 5915), sequence (P10826 whole entry, looked up): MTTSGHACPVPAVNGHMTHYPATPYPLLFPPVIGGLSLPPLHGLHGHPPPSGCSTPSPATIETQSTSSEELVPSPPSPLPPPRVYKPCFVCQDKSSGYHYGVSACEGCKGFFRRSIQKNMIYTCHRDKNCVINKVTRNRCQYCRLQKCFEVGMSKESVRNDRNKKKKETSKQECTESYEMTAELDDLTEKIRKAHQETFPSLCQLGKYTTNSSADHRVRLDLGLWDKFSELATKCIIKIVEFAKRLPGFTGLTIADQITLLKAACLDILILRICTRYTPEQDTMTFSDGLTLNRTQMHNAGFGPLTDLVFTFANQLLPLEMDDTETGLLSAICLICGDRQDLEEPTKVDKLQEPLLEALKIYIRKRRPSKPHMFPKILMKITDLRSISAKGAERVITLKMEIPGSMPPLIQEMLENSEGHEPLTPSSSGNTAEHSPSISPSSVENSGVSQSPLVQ
human Retinoic Acid Receptor gamma (RARg), RARG (gene 5916), sequence (P13631 whole entry, looked up, the tested form may be a part): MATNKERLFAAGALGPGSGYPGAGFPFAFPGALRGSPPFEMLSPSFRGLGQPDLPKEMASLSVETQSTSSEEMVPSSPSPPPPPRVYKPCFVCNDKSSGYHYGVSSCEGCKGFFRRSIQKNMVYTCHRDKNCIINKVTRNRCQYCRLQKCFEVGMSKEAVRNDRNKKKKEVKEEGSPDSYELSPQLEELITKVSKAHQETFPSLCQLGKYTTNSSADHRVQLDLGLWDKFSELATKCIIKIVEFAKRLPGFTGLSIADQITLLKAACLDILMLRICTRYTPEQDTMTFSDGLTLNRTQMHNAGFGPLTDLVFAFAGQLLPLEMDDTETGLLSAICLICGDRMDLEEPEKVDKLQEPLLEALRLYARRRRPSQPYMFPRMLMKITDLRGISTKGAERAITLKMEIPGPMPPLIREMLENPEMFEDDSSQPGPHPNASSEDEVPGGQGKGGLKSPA

In the case of `COc1cc(C)ccc1O`, the result in experiment [1], in experiment [2] and in experiment [3] was inactive.
For `COc1nccnc1CC(C)C`, the result in experiment [1], in experiment [4], in experiment [5] and in experiment [6] was inactive.
`OCCCc1ccccc1`: the outcome in experiment [1], in experiment [2], in experiment [3] and in experiment [6] was inactive.
For `C=Cc1ccc(OC(C)=O)cc1`, the compound was classed as inactive in experiment [1], in experiment [4], in experiment [3] and in experiment [5].
On to `Cc1cc(C)n(CO)n1`, for which the call in experiment [1], in experiment [4] and in experiment [3] was inactive.
As to `O=C(O)CCCC(=O)O`, the compound was called inactive in experiment [1], in experiment [3] and in experiment [5].
Regarding `C[Si]1(C)O[Si](C)(C)O[Si](C)(C)O[Si](C)(C)O[Si](C)(C)O1`, the compound was called inactive in experiment [1], in experiment [3] and in experiment [5].
Turning to `C=C(C)C(=O)OCCOC(=O)C(=C)C`, the result in experiment [1], in experiment [4], in experiment [2] and in experiment [6] was inactive. The AC50 in experiment [3] was 62.2 µM (active).
As for `Cn1cccc1`, the call in experiment [1], in experiment [2], in experiment [3] and in experiment [5] was inactive.
As to `CCC[Si](OC)(OC)OC`, the call in experiment [1], in experiment [4], in experiment [2], in experiment [5] and in experiment [6] was inactive.
In the case of `Cc1ccc(S(=O)(=O)N=C=O)cc1`, the outcome in experiment [1], in experiment [3] and in experiment [5] was inactive.
For the compound `CC(=O)OC1CCCCC1`, the call in experiment [1], in experiment [2], in experiment [5] and in experiment [6] was inactive.
Consider `CCC(=O)C1CC(C(C)C)CC=C1C` (stereo unspecified), for which the compound was called inactive in experiment [1], in experiment [2] and in experiment [6]. In addition, the half-maximal activity concentration (AC50) was 58.3 µM (active) in experiment [3] and 3.16 µM (active) in experiment [5].
Take `CCCCc1ccc(Cl)cc1`: the outcome in experiment [1], in experiment [3] and in experiment [5] was inactive.
In the case of `O=C(Oc1ccccc1)c1ccccc1O`, the outcome in experiment [3] and in experiment [5] was inactive.
For the compound `CC(C)CO`, the result in experiment [4] and in experiment [2] was inactive.
Turning to `CCCCC(=O)O`, the result in experiment [4], in experiment [2] and in experiment [6] was inactive.
In the case of `CC(=O)CC(=O)Nc1ccccc1C`, in experiment [6], the result was inactive.
Consider `CCCCCCOc1ccc(N)cc1`, for which the compound was called inactive in experiment [3] and in experiment [5].
Take `O=C(Cl)c1ccc(C(=O)Cl)cc1`: the outcome in experiment [4], in experiment [5] and in experiment [6] was inactive.
As for `CCCCOCC(C)O` (stereo unspecified), the compound was called inactive in experiment [3], in experiment [5] and in experiment [6].
As for `CCCCC(CC)COS(=O)(=O)O` (stereo unspecified), the result in experiment [1] and in experiment [5] was inactive.
As to `NNS(=O)(=O)c1ccc(Oc2ccc(S(=O)(=O)NN)cc2)cc1`, the call in experiment [3] and in experiment [5] was inactive.
Consider `COCC(=O)O`, for which the compound was classed as inactive in experiment [2] and in experiment [3].
`N=C1C=CC(=C(c2ccc(N)cc2)c2ccc(N)cc2)C=C1`: in experiment [3], the concentration at half-maximal activity (AC50) was 31.9 µM (active). In addition, the result in experiment [5] and in experiment [6] was inactive.
With `CO[Si](C)(C)OC`, the outcome in experiment [4], in experiment [3] and in experiment [5] was inactive.
Turning to `CC(C)(C)NC(=O)[C@H]1CC[C@H]2[C@@H]3CC[C@H]4NC(=O)C=C[C@]4(C)[C@H]3CC[C@]12C`, in experiment [1], the call was inactive. The AC50 in experiment [5] was 19.8 µM (active).
On to `CCc1cccc(CC)c1`, for which the result in experiment [2], in experiment [3] and in experiment [6] was inactive.
For `CC(C)(C)N`, the outcome in experiment [3] and in experiment [5] was inactive.
In the case of `CC(C)c1ccc(O)c(C(C)C)c1`, the compound was called inactive in experiment [4], in experiment [3] and in experiment [6]. Besides, in experiment [5], the concentration at half-maximal activity (AC50) is 6.58 µM (active).
As for `CCCC(CC)c1ccccc1` (stereo unspecified), the result in experiment [3], in experiment [5] and in experiment [6] was inactive.
On to `CC(C)(c1ccccc1)c1ccc(Nc2ccc(C(C)(C)c3ccccc3)cc2)cc1`, for which the result in experiment [3] and in experiment [5] was inactive.
`CC(=O)OC(C)c1ccccc1` (stereo unspecified): in experiment [4], the outcome was inactive.
On to `Cc1cccc(C(C)(C)C)c1O`, for which the result in experiment [4], in experiment [2], in experiment [3] and in experiment [6] was inactive. The half-maximal activity concentration (AC50) in experiment [5] is 19.9 µM (active).
In the case of `CCCCNS(=O)(=O)c1ccc(C)cc1`, the call in experiment [1] and in experiment [5] was inactive.
For the compound `CC1CC(=O)CC(C)(C)C1` (stereo unspecified), the outcome in experiment [1], in experiment [5] and in experiment [6] was inactive.
Take `CCCCC1CCC(=O)O1` (stereo unspecified): the compound was called inactive in experiment [4], in experiment [2], in experiment [3] and in experiment [6]. Further, the AC50 in experiment [5] was 41.4 µM (active).
Consider `CC1CCC(=O)C1=O` (stereo unspecified), for which the outcome in experiment [4], in experiment [3] and in experiment [5] was inactive.
